Among all 1,600 compounds or so, about 410 (26%) were called active. Only a sample is shown. A number with no mark means an inactive call.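 How the source made its calls: active means mean inhibition over triplicates above the low-control well mean plus 3 SD, set per campaign (cut at about 13% in these data); inactive means the rest.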
assay: forskolin-stimulated cAMP inhibition in U2OS – cell-based, TR-FRET, triplicate, counter-screen for MC4R biased antagonist project (AID 602193); details: parental U2OS, LANCE TR-FRET, at 6.5 µM, hits give high values;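 further: signal is single emission at 671 nm which falls as cellular cAMP rises; 0% = forskolin-stimulated wells and 100% = buffer without forskolin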

Structure (SMILES) | inhibition
O=C(CSc1nc2ccc(Nc3nc(N4CCOCC4)nc(N4CCOCC4)n3)cc2s1)NCc1ccco1 | -2.96%
Cc1ccc(NC(=O)C(C)OC(=O)Cc2c[nH]c3ccccc23)cc1S(=O)(=O)N1CCOCC1 (configuration not stated) | 2.7%
Cc1cccc(OCC(O)Cn2c(N3CCCCC3)nc3c2c(=O)[nH]c(=O)n3C)c1 (configuration not stated) | 2.12%
COc1ccccc1N(CC(=O)N/N=C(\C)c1ccccc1O)S(=O)(=O)c1ccc(C)cc1 | 5.78%
O=C(Nc1ccccc1Cl)/C(Cl)=C(\Cl)S(=O)c1ccccc1 (configuration not stated) | -0.54%
Cc1ccc(S(=O)(=O)N(C)CC(=O)OCC(=O)N2CC(=O)Nc3ccccc32)cc1 | 17.6% (active)
CC(C)(C)OC(=O)N1CCC(NC(=O)c2[nH]cnc2C(=O)N[C@@H](Cc2ccccc2)C(=O)OCc2ccccc2)CC1 | 16.5% (active)
Cc1c(CCC(=O)O)c(=O)oc2cc(OCc3ccc(Br)cc3)ccc12 | 2.85%
COc1ccc(-c2nc3n(c(=O)c2C#N)CCS3)c(OC)c1 | -2.32%
O=C(O)CCn1cc(/C=C/C(=O)c2ccc(Cl)cc2)c(-c2cccc(Br)c2)n1 | -0.6%
CN(CC(=O)NCCc1ccccn1)S(=O)(=O)c1ccc(Cl)cc1 | -1.11%
O=C(COC(=O)Cn1cnc2ccccc2c1=O)NCC12CC3CC(CC(C3)C1)C2 | 19% (active)
O=C(Nc1ccc(F)c([N+](=O)[O-])c1)C1CC(=O)N(Cc2ccccc2)C1 (configuration not stated) | 8.59%
O=C(OCC(=O)N1CCCCCC1)c1cnc(Cl)c(Cl)c1 | 21.2% (active)
N#Cc1c(-c2cccs2)nc(SCC(=O)c2ccc(Br)cc2)[nH]c1=O | 12.9%
Cc1nnc(N/N=C/C2CC=CCC2)[nH]c1=O (configuration not stated) | -2.01%
COc1ccc(Cl)cc1-c1cc(C(=O)Nc2cc(OC)c(OC)c(OC)c2)[nH]n1 | -12.1%
O=C(Nc1nnc(Cc2ccc(Cl)cc2)s1)c1cccnc1 | -0.09%
Cc1c(Cl)cccc1NC(=O)[C@@]1(CC(=O)O)CC(/C=C/c2ccccc2)=NO1 | 0.29%
Cc1ccc(OCC(=O)Nc2ccc(NC(=O)c3cccs3)cc2)c(C)c1 | -2.94%
COc1cccc(OC)c1C(=O)Nc1c(C(=O)N2CCN(c3ccccn3)CC2)oc2ccccc12 | -1.8%
CCCCOC(=O)CNc1nnc(SCC(=O)OCC)[nH]c1=O | 34.4% (active)
Cc1ccc(Sc2ccc(NC(=O)c3ccc(F)cc3)cc2C#N)cc1 | 5.25%
C=Cn1c(C(=O)O)ccc1-c1ccc(OC)cc1 | -3.83%
CC(C)Oc1c(Br)cc(Br)cc1/C=N/NC(N)=S | 19.3% (active)
C#Cc1cc(N2CCN(C(=O)c3ccoc3)CC2)n2nc(-c3cccc(Cl)c3)cc2n1 | 6.98%

Structure (SMILES) | inhibition
CC(=O)Nc1ccc(Sc2ccccc2C(=O)N2CCCC2)cn1 | -1.96%
Cc1ccc(NC(=O)COC(=O)CNC(=O)c2ccc(Cl)cc2Cl)cc1S(=O)(=O)N1CCOCC1 | 7.9%
COc1ccc2oc(N)c(C=O)c(=O)c2c1 | -1.23%
COC(=O)c1sc(-c2ccc(C(C)(C)C)cc2)cc1NC(=O)/C=C/C(=O)O | 1.28%
CCOC(=O)c1cc(C)nc(S(C)(=O)=O)c1C#N | 9.09%
CCOC(=O)c1c(-c2ccccc2)oc2cc(Br)c(O)c(C=O)c12 | 30.2% (active)
N#C/C=C1\Sc2ccccc2C(=O)N1CC(=O)N1CCN(S(=O)(=O)c2ccccc2)CC1 | 7.11%
COc1ccc(-n2nc(C(=O)Nc3cc(OC)c(OC)c(OC)c3)c3ccccc3c2=O)c(OC)c1 | 6.04%
CCCC(C(=O)n1nc(C)cc1C)C(NS(=O)(=O)c1ccc(C)cc1)c1ccccc1 (configuration not stated) | 3.42%
O=C(NCC1CCN(Cc2ccccc2Cl)CC1)Nc1cccc(Cl)c1 | -1.82%
Cc1ccc(NS(=O)(=O)c2ccc(C)c(NC(=O)COc3ccc4ccccc4c3)c2)c(C)c1 | 2.54%
O=C(COC(=O)c1c2c(nc3ccccc13)CCCC2)c1ccc(Br)s1 | 4.15%
CCOC(=O)c1c(NC(=O)CCl)sc(C(=O)N(CC)CC)c1C | 17.7% (active)
CCN(CC(=O)NCCCN1CCOCC1)S(=O)(=O)c1cc(Cl)ccc1Cl | -1.05%
O=C(Nc1nccs1)c1cc(S(=O)(=O)N2CCOCC2)c(Cl)cc1Cl | 10.5%
CC(C)Oc1ccc(/C=C(\NC(=O)/C=C/c2ccco2)C(=O)NCCc2nc3ccccc3[nH]2)cc1 | 2.02%
COc1ccc(Oc2c(Cl)cnn(-c3ccccc3)c2=O)cc1 | 38.1% (active)
COc1ccc(/C=N/OCC(=O)N(Cc2ccccc2)c2ccccc2C(=O)O)cc1 | -3.38%
Cc1ccc(-c2nnc(CN3CCN(C)CC3)o2)cc1 | -0.67%
CC(NS(=O)(=O)c1ccc(Br)cc1)C(=O)NCC1CCCO1 (configuration not stated) | 4.96%
CSc1nnc(NC(=O)c2nc(S(=O)(=O)Cc3ccc(C)cc3)ncc2Cl)s1 | 26.5% (active)
O=C(NC1=CC(=O)c2ccccc2C1=O)c1ccccc1 | -5.71%
Cc1ccc(S(=O)(=O)CCC(=O)OCC(=O)N(C)Cc2ccccc2)cc1 | 1.96%
CCOC(=O)C(C)n1cnc2sc(C)c(C)c2c1=O (configuration not stated) | 4.97%
COc1ccc2sc(-c3ccc(S(C)(=O)=O)cc3)c(-c3ccc(C(N)=O)cc3)c2c1 | 6.51%
COc1ccc(-c2n[nH]c(C)c2-c2ccccc2OC)c(O)c1 | 4.68%

Structure (SMILES) | inhibition
COc1ccc(CCNC(=O)c2cnc(Cl)c(Cl)c2)cc1 | 13.7% (active)
COc1ccc(C(C)C)cc1S(=O)(=O)Nc1ncn[nH]1 | 0.13%
O=C(c1ccc2c(c1)N(Cc1ccc(F)cc1)C(=O)c1ccccc1S2(=O)=O)N1CCN(c2ccccn2)CC1 | 1.79%
Cc1ccccc1-c1n[nH]c(=S)n1/N=C/c1ccc(-c2ccccc2Br)o1 | 0.55%
Cc1ccc(C(C(=O)NCC2CCCO2)N(C(=O)c2snc(C(N)=O)c2N)c2ccc(C(C)C)cc2)o1 (configuration not stated) | 0.79%
CCOc1ccc(Nc2nc(Cl)nc(N3CCN(c4ccc(OC)cc4)CC3)n2)cc1 | 11.2%
Cc1nc2ccccc2c(=O)n1NC(=O)c1ccc(Cl)c([N+](=O)[O-])c1 | 18.5% (active)
Cc1ccc(NC(=O)c2c(NC(=O)CCC(=O)O)sc3c2CCCCC3)cc1 | 3.65%
CCOC(=O)CSc1nc(N2CCOCC2)c2c(c1C#N)CC(C(C)C)OC2 (configuration not stated) | 3.57%
O=C(NCCc1c[nH]c2ccccc12)c1cccc(Br)c1 | 2.29%
O=S(=O)(NCc1ccco1)c1cnc(Cl)c(Cl)c1 | 21.1% (active)
CC(=O)N1CCN(S(=O)(=O)c2c(F)cc(F)c(Cl)c2F)CC1 | 15.9% (active)
COc1ccc(C(C[N+](=O)[O-])n2nc(C)cc2C)cc1 (configuration not stated) | 16.1% (active)
COCCCNC(=O)/C(C#N)=C/c1c(N2CCCCCC2)nc2ccccn2c1=O | 9.32%
O=C1/C(=C\c2ccc([N+](=O)[O-])cc2)CS(=O)(=O)C/C1=C/c1ccc([N+](=O)[O-])cc1 | 26.1% (active)
COC(=O)[C@H](Cc1ccccc1)NC(=O)[C@@H]1C[C@H]1[C@@H](NC(=O)OCc1ccccc1)c1ccccc1 | 12%
CC1(C)Cc2ccccc2-c2[nH]c(=S)[nH]c(=O)c21 | 22.1% (active)
Cc1ccc(CSc2nnc(-c3cnccn3)n2C)cc1 | -1.1%
O=C(COC(=O)[C@H](Cc1ccccc1)NC(=O)c1cccs1)Nc1cc(F)ccc1F | 13.2% (active)
Cc1ccc(C)c(S(=O)(=O)N2CCN(CC(=O)Nc3ccc([N+](=O)[O-])cc3)CC2)c1 | -1.3%
Cc1ccc(S(=O)(=O)N(C)CC(=O)OCC(=O)Nc2ccccc2)cc1 | 14.4% (active)
O=C(Cn1nnc2ccccc2c1=O)Nc1cc(C(F)(F)F)ccc1N1CCOCC1 | -0.34%
CC1(C)C(c2cccs2)=[N+]([O-])C2(CCCCC2=O)N1O (configuration not stated) | -3.22%
COc1ccc(CCNC(=O)COC(=O)c2cnc(Cl)c(Cl)c2)cc1 | 17.2% (active)
CN(C)C(CNC(=O)CCCOc1ccccc1)c1ccco1 (configuration not stated) | -0.67%
